Laboratory results as given in ChEMBL document CHEMBL3433997, “St. Jude Leishmania screening dataset” (2016).

Biological target: Solute carrier family 2, facilitated glucose transporter member 1 (Homo sapiens) (UniProt P11166)
Assay: ST_JUDE_LEISH: Cytotoxicity at 2uM final concentration against transgenic Leishmania Mexicana promastigotes LmGLUT1 that are glucose transport deficient and complemented with the human glucose transporter GLUT1. Activity is measured by DNA content using SYBR green in vitro
Assay type: functional

Solute carrier family 2, facilitated glucose transporter member 1 (Homo sapiens), sequence (P11166 whole entry): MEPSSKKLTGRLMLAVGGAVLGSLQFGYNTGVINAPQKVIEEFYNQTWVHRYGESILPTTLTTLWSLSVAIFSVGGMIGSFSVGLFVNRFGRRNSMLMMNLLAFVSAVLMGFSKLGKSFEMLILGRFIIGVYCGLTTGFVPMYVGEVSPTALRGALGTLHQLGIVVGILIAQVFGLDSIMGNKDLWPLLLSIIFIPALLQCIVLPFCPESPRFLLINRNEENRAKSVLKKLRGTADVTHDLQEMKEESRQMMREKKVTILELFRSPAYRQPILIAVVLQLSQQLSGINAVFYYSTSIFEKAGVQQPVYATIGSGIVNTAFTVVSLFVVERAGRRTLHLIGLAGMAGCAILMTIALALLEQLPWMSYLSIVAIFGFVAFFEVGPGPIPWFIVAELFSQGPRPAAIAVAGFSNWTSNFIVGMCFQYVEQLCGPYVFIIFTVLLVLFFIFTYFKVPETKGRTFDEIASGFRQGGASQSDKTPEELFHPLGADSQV

Q: For `Cc1sc2nc(CSc3ccccc3)nc(N3CCN(CC(=O)NC4CC4)CC3)c2c1C`, which inhibition is on record?
A: The inhibition was -0.96%.

Q: With `CCN(Cc1ccc(-c2ccc(C(F)(F)F)cc2)cc1)C(=O)Cn1c(SCc2cccc(F)c2F)cc(=O)c2cc(CN3CCCCC3)ccc21` as the molecule, how does the inhibition read?
A: Its inhibition is 0.46%.

Q: For `CCn1c(-c2nonc2N)nc2cnc(Oc3cccc(NC(=O)c4ccc(OCCN(C(C)C)C(C)C)cc4)c3)cc21`, which inhibition is on record?
A: The inhibition was 15.1%.

Q: For `CCN1CCN(c2cc(C)c3cc(NC(=O)c4ccc(Br)o4)ccc3n2)CC1`, which inhibition is on record?
A: Its inhibition is 6.38%.

Q: With `COc1ccc(CCNCC(O)c2cccc(Br)c2)c(Cl)c1OC` (stereo not drawn) as the molecule, how does the inhibition read?
A: The inhibition was -3.38%.

Q: For `COc1ccc2nccc([C@@H](O)CN3CCC(NCCNc4cccc(F)c4)CC3)c2c1`, which inhibition is on record?
A: Its inhibition is 6.07%.

Q: For `O=C(Cn1c(CCc2cccc(F)c2F)cc(=O)c2ccccc21)N(CCN1CCCCC1)Cc1ccc(-c2ccc(C(F)(F)F)cc2)cc1`, which inhibition is on record?
A: Its inhibition is 6.77%.

Q: With `CC(C)(C)Cn1cc(-c2ccc(C(=O)NCCc3ccc(S(C)(=O)=O)cc3)cc2)c(N)n1.CC(C)(C)Cn1ncc(-c2ccc(C(=O)NCCc3ccc(S(C)(=O)=O)cc3)cc2)c1N` as the molecule, how does the inhibition read?
A: Its inhibition is 0.21%.

Q: How did the inhibition turn out when `CN1CCC(NCc2ccc(-c3cccc(S(=O)(=O)NCC4CCCO4)c3)cc2)CC1` (stereo not drawn) was run?
A: Its inhibition is 0.62%.

Q: Which inhibition does the source give for `COc1ccc2ccccc2c1C=NN=c1cc(C)[nH]c2cc(C(F)(F)F)ccc12` here?
A: The inhibition was 10.2%.

Q: `O=C(/C=C/c1ccc(Cl)c(Cl)c1)NC1CCN(Cc2ccc(O)cc2)CC1` was tested. Which inhibition did it give?
A: The inhibition was 1.47%.

Q: For `NS(=O)(=O)c1cccc(Nc2nccc(-c3c(-c4cccc(NC(=O)c5c(F)cccc5F)c4)nn4ccccc34)n2)c1`, which inhibition is on record?
A: Its inhibition is 2.78%.

Q: `CCN(CC)CCCN1CCN(C(=O)c2cccc(-c3noc(C(F)(F)F)n3)c2)CC1` was tested. Which inhibition did it give?
A: Its inhibition is 5.54%.

Q: Which inhibition does the source give for `Cc1cccc2nc(-c3cccc(-c4ccc(CNCc5cccc(N)c5)cc4)c3)[nH]c12` here?
A: The inhibition was -2.78%.

Q: With `CNC(=O)c1cnc(Nc2ccc(N3CCN(C)CC3)c(C)c2)nc1NC` as the molecule, how does the inhibition read?
A: The inhibition was -0.78%.

Q: `CCOCCCn1c(=N)c(C(=O)NCc2ccc(F)cc2)cc2c(=O)n3cccc(C)c3nc21` was tested. Which inhibition did it give?
A: Its inhibition is 4.22%.

Q: `Cc1cccn2c(=O)c3cc(C(=O)NCCc4ccccc4)c(=N)n(CCCOC(C)C)c3nc12` was tested. Which inhibition did it give?
A: Its inhibition is 8.75%.

Q: `O=C(C=Cc1ccc(F)cc1)NC1CCC(CCN2CCc3ccc(-c4cnccn4)cc3CC2)CC1` (stereo not drawn) was tested. Which inhibition did it give?
A: The inhibition was 0.54%.

Q: `O=S(=O)(c1ccc2cc[nH]c2c1)N1CCC[C@@H]1CCN1CCC(c2c[nH]c3cnccc23)CC1` was tested. Which inhibition did it give?
A: The inhibition was 3.4%.

Q: How did the inhibition turn out when `ON=C(c1nc2ccccc2[nH]1)c1nc2ccccc2[nH]1` was run?
A: The inhibition was -0.84%.

Q: How did the inhibition turn out when `COc1cccc2cc(C(=O)N[C@@H](CC(C)C)C(=O)N[C@H](C=NN3CCOC3=O)Cc3ccccc3)oc12` was run?
A: Its inhibition is -0.71%.

Q: For `N#Cc1ccc(N/C(=N\c2ccccc2Cl)NC2CCN(Cc3ccccc3)CC2)c(O)c1`, which inhibition is on record?
A: Its inhibition is 2.09%.

Q: How did the inhibition turn out when `O=C(Nc1cccc(N2CCC(NCc3cccnc3)CC2)c1)c1cccc(C(F)(F)F)c1` was run?
A: Its inhibition is 1.16%.
